# Reference: publication PMC5540273 (PLoS ONE, 2017)
# What was measured:
# Details in all cases: concentration: 1 μM, replicates: in singlicate; n = 1
# CHEK2 = system: CHEK2
# CIT = system: CIT
# CLK1 = system: CLK1
# CLK2 = system: CLK2
# CLK3 = system: CLK3
# CLK4 = system: CLK4
# CSF1R-autoinhibited = system: CSF1R-autoinhibited
# CSF1R = system: CSF1R
# CSK = system: CSK
# CSNK1A1L = system: CSNK1A1L
# CSNK1A1 = system: CSNK1A1
# CSNK1D = system: CSNK1D
# CSNK1E = system: CSNK1E
# CSNK1G1 = system: CSNK1G1
# CSNK1G2 = system: CSNK1G2
# CSNK1G3 = system: CSNK1G3
# CSNK2A1 = system: CSNK2A1
# CSNK2A2 = system: CSNK2A2
# CTK = system: T1, CTK
# T1 construct: gene MATK
# DAPK1 = system: DAPK1
# 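Also: KINOMEscan kinase panel screen.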
SMILES,%Inh (CHEK2) [%],%Inh (CIT) [%],%Inh (CLK1) [%],%Inh (CLK2) [%],%Inh (CLK3) [%],%Inh (CLK4) [%],%Inh (CSF1R-autoinhibited) [%],%Inh (CSF1R) [%],%Inh (CSK) [%],%Inh (CSNK1A1L) [%],%Inh (CSNK1A1) [%],%Inh (CSNK1D) [%],%Inh (CSNK1E) [%],%Inh (CSNK1G1) [%],%Inh (CSNK1G2) [%],%Inh (CSNK1G3) [%],%Inh (CSNK2A1) [%],%Inh (CSNK2A2) [%],%Inh (CTK) [%],%Inh (DAPK1) [%]
Cc1cccc(-c2nc(-c3ccc(S(C)(=O)=O)cc3)sc2-c2ccnc(NCCc3ccccc3)c2)c1,0,0,8,2,12,1,1,72,2,0,0,1,8,5,1,0,0,28,0,0
CC(C)(C)c1ccc(C(=O)Nc2cn3cc(Cl)ccc3n2)cc1,2,27,75,29,2,75,14,1,0,0,19,67,59,0,16,0,0,0,0,20
Cl.NC(=O)c1cccc(Nc2nccc(Nc3ccc(Oc4cccc(Cl)c4)c(Cl)c3)n2)c1 [GW659008],0,19,13,0,10,17,22,14,17,16,1,5,8,0,0,17,15,19,2,0
Cc1cc(NCC(c2ccccc2)c2ccccc2)nc(NCc2ccc(C(F)(F)F)cc2)n1 [GW497681],18,30,15,0,37,15,30,6,0,2,0,0,34,0,0,22,0,0,0,2
CC1=C(C(=O)Nc2cc3cn[nH]c3cc2F)C(c2ccc(C(F)(F)F)cc2)CC(=O)N1 (stereo not drawn) [GSK429286],0,5,14,0,37,0,0,7,0,7,0,10,25,7,0,12,18,0,0,9
O=C1NC(=O)C(N2CCc3ccccc32)=C1c1ccccc1Cl [SB-373598],0,29,12,45,0,19,0,4,46,15,33,18,18,13,9,14,2,15,0,22
COc1cccc(-c2cc(-c3c[nH]nc3-c3ccccn3)ccn2)c1 [GW680338],18,7,22,22,0,28,51,0,0,8,31,25,23,1,3,10,4,11,0,0
Cn1ccc2ncnc(Oc3cccc(C(=O)Nc4ccccc4)c3)c21,0,8,9,0,0,18,9,6,14,2,0,0,1,0,0,2,25,11,17,20
Cc1ccc(NC(=O)Nc2cc(C(C)(C)C)nn2-c2ccccc2)cc1 [GSK1014915],0,29,33,0,14,15,0,30,0,9,0,13,0,0,0,25,13,0,18,6
Nc1nc(-c2nccs2)c(-c2ccnc3ccccc23)s1 [GW693542],0,44,22,0,0,16,0,0,9,23,40,58,41,9,0,24,0,2,0,0
Fc1cc(Cl)ccc1Nc1ccnc2cc(-c3ccc(CN4CCCCC4)o3)ccc12 [GW560116],35,63,11,0,0,27,0,20,0,1,0,7,46,11,0,23,0,94.6,0,1
Cn1ccc2ncnc(Oc3ccc(NC(=O)Nc4ccccc4)cc3)c21,14,22,1,0,0,14,10,95.1,0,3,4,13,5,0,11,0,14,0,0,11
Cl.c1ccc(-c2n[nH]cc2-c2ccnc(-c3ccc(CN4CCOCC4)cc3)c2)nc1 [GW776245],0,10,0,10,0,0,0,0,10,1,61,58,37,16,36,0,0,0,0,13
NC(=O)c1nnc2ccccc2c1N,16,7,51,17,1,1,0,14,0,38,66,49,37,9,0,43,11,24,0,2
Cc1nnc(-c2ccc3occ(-c4ccc(S(C)=O)cc4)c3c2)[nH]1 (stereo not drawn),10,0,0,22,0,29,8,5,0,26,0,0,0,8,4,0,63,72,21,10
Cn1cncc1-c1ccc2ncnc(Nc3ccc(OCc4ccccc4)cc3)c2c1 [GW320571],0,6,23,57,100,32,0,0,0,22,0,20,99.4,0,15,19,26,15,0,0
CC(C)(C)c1ccc(C(=O)Nc2cn3cc(-c4cccnc4)ccc3n2)cc1,6,28,84,41,32,74,10,30,13,15,41,78,92.4,10,24,21,22,17,12,40
CN1C(=O)C(Nc2ccc(Cl)c(C(=O)O)c2)=C(c2ccc(Cl)cc2)C1=O [SB-404290],0,0,18,7,25,2,0,3,0,15,0,0,38,0,0,15,18,7,0,0
